Results from PubChem BioAssay AID1159580 (chemical genetic matrix, 2015).
“And” between values parts separate entries of the source, which are not always exact repeats. Equal entries are not always repeated. Out of some 5,500 compounds screened, about 2,000 (36%) were called active. About 18% were inconclusive and are not listed. No stated cut-off is given here; in the data, active means normalized growth mostly below about 0.91 (no sharp cut-off); inconclusive means no clear call, values can overlap the other calls; inactive means mostly above about 0.92. The list shows a part of the results.

Assay: chemical genetic growth profiling, strain panel (AID 1159580);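 further: tested at 20 µM; growth read once vehicle control cultures reached saturation at 30 °C; 1 = growth at the plate median or of vehicle wells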
Settings: S. cerevisiae deletion strains, growth OD

Measured: normalized growth

CC(=O)N[C@@H](CCC(=O)O)C(=O)O
inactive: locus YAL021C, strain ccr4, stronger effect = lower value 1.03 | locus YAL026C, strain drs2, stronger effect = lower value 1.03 | locus YAL030W, strain snc1, stronger effect = lower value 1.01 | locus YBL061C, strain skt5, stronger effect = lower value 1.03 | locus YBR009C, strain hhf1, stronger effect = lower value 0.994 | locus YBR021W, strain FUR4, stronger effect = lower value 1.01 | locus YBR023C, strain chs3, stronger effect = lower value 1.03 | locus YBR171W, strain sec66, stronger effect = lower value 1.03 | locus YBR229C, strain ROT2, stronger effect = lower value 1 | locus YBR231C, strain swc5, stronger effect = lower value 1.02 | locus YBR279W, strain paf1, stronger effect = lower value 1.02 | locus YCL011C, strain gbp2, stronger effect = lower value 1.02 | locus YCL016C, strain dcc1, stronger effect = lower value 1.03 | locus YCL029C, strain bik1, stronger effect = lower value 1.02 | locus YCL069W, strain vba3, stronger effect = lower value 1.02 | locus YCR088W, strain abp1, stronger effect = lower value 1.02 | locus YDL005C, strain med2, stronger effect = lower value 1.02 | locus YDL035C, strain GPR1, stronger effect = lower value 1.01 | locus YDL040C, strain nat1, stronger effect = lower value 1.01 | locus YDL074C, strain BRE1, stronger effect = lower value 1.02 | locus YDL101C, strain DUN1, stronger effect = lower value 1.01 | locus YDL134C, strain PPH21, stronger effect = lower value 1.01 | locus YDL185W, strain tfp1, stronger effect = lower value 1 | locus YDL192W, strain arf1, stronger effect = lower value 1.01 | locus YDR001C, strain nth1, stronger effect = lower value 1.02 | locus YDR069C, strain doa4, stronger effect = lower value 1.03 | locus YDR101C, strain arx1, stronger effect = lower value 1.02 | locus YDR137W, strain rgp1, stronger effect = lower value 1.04 | locus YDR150W, strain NUM1, stronger effect = lower value 0.99 | locus YDR159W, strain sac3, stronger effect = lower value 1.01 | locus YDR162C, strain NBP2, stronger effect = lower value 1.01 | locus YDR195W, strain ref2 1.02 | locus YDR297W, strain sur2, stronger effect = lower value 1.02 | locus YDR318W, strain mcm21, stronger effect = lower value 1.03 | locus YDR334W, strain swr1, stronger effect = lower value 1.02 | locus YDR335W, strain msn5, stronger effect = lower value 1.02 | locus YDR388W, stronger effect = lower value 1.01 | locus YDR392W, strain spt3, stronger effect = lower value 1.05 | locus YDR502C, strain sam2, stronger effect = lower value 1.01 | locus YEL003W, strain gim4, stronger effect = lower value 1.01 | locus YEL037C, strain rad23, stronger effect = lower value 1.02 | locus YEL061C, strain CIN8 (second series), stronger effect = lower value 1.02 | locus YEL061C, strain CIN8, stronger effect = lower value 1.01 | locus YER015W, strain faa2, stronger effect = lower value 1.02 | locus YER016W, strain bim1, stronger effect = lower value 1.03 | locus YER110C, stronger effect = lower value 1.01 | locus YER111C, strain swi4, stronger effect = lower value 1.02 | locus YER155C, strain BEM2 (second series), stronger effect = lower value 1.01 | locus YER155C, strain BEM2, stronger effect = lower value 1.01 | locus YER167W, strain BCK2, stronger effect = lower value 1.01 | locus YFR010W, strain ubp6, stronger effect = lower value 1.01 | locus YGL078C, strain dbp3, stronger effect = lower value 0.996 | locus YGL086W, strain mad1, stronger effect = lower value 0.986 | locus YGL167C, strain pmr1, stronger effect = lower value 1.02 | locus YGL173C, strain kem1, stronger effect = lower value 1.01 | locus YGL227W, strain vid30, stronger effect = lower value 1.02 | locus YGL240W, strain doc1, stronger effect = lower value 1.01 | locus YGL248W, strain PDE1, stronger effect = lower value 1 | locus YGL253W, strain hxk2, stronger effect = lower value 1.04 | locus YGR078C, strain PAC10, stronger effect = lower value 0.999 | locus YGR135W, strain pre9, stronger effect = lower value 1.01 | locus YGR252W, strain gcn5, stronger effect = lower value 0.974 | locus YHR013C, strain ard1, stronger effect = lower value 1.06 | locus YHR027C, strain rpn1, stronger effect = lower value 1.02 | locus YHR030C, strain SLT2, stronger effect = lower value 1 and 0.981 | locus YHR079C, strain IRE1 (second series), stronger effect = lower value 1.02 | locus YHR079C, strain IRE1, stronger effect = lower value 0.981 | locus YHR094C, strain hxt1, stronger effect = lower value 1.01 | locus YHR129C, strain ARP1, stronger effect = lower value 1 | locus YHR142W, strain chs7, stronger effect = lower value 1.05 | locus YHR200W, strain rpn10, stronger effect = lower value 1 | locus YIL066C, strain RNR3, stronger effect = lower value 1.01 | locus YIL073C, strain SPO22, stronger effect = lower value 1.06 | locus YIL125W, strain kgd1, stronger effect = lower value 1 | locus YIR030C, strain dcg1, stronger effect = lower value 1.01 | locus YJL092W, strain hpr5, stronger effect = lower value 1.02 | locus YJL095W, strain BCK1 (second series), stronger effect = lower value 1.03 | locus YJL095W, strain BCK1, stronger effect = lower value 1.01 and 0.983 | locus YJL115W, strain asf1, stronger effect = lower value 1.01 | locus YJL129C, strain trk1, stronger effect = lower value 1.04 | locus YJL134W, strain LCB3, stronger effect = lower value 1.01 | locus YJL154C, strain vps35, stronger effect = lower value 1.02 | locus YJL164C, strain tpk1, stronger effect = lower value 1.01 | locus YJL166W, strain qcr8, stronger effect = lower value 1 | locus YJL168C, strain set2, stronger effect = lower value 1.01 | locus YJL187C, strain SWE1 (second series), stronger effect = lower value 1.01 | locus YJL187C, strain SWE1, stronger effect = lower value 1.03 | locus YJR043C, strain POL32, stronger effect = lower value 0.999 | locus YJR066W, strain TOR1, stronger effect = lower value 0.909
